PMK inhibit = inhibitors of Streptococcus pneumoniae phosphomevalonate kinase; purified PMK, PK/LDH-coupled NADH absorbance 340 nm; actives 0.49% (n = 65,000); inhibition, % at 10 µM;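 active means top-ranked compounds by inhibition in the single 10 µM screen, taking a fixed number of the strongest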;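 further: 0% = full reaction with DMSO carrier and 100% = background rate without enzyme reaction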
NADH coupling = inhibition of NAD/NADH coupling enzymes, library profiling; coupled PK/LDH NADH assays, four targets; IC50, µM (series often up to 10 µM), inactives show at the top dose inhibition; actives 0.02% (n = 65,000); AID 774;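 active means single-dose screening hits from any of four coupled enzyme assays that gave an IC50 when retested across doses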;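 further: the DPM-DC format reads NADH fluorescence rather than 340 nm absorbance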
Spn MK inh = S. pneumoniae mevalonate kinase inhibition; inhibition, % at 10 µM; AID 555; purified MK, PK/LDH-coupled NADH absorbance 340 nm; actives 0.48% (n = 65,000);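 active means ranked among the strongest by inhibition in the single 10 µM screen, a fixed top-ranked set picked for dose follow-up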
Spn DPM-DC inh = S. pneumoniae DPM-DC inhibition | purified DPM-DC, PK/LDH coupled NADH fluorescence | calls only at 10 µM | actives 0.49% (n = 65,000);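 active means the 320 compounds with the highest percent inhibition in the single-dose primary screen, excluding strongly autofluorescent ones, cut at about 32% in these data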;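 further: kinetic rate of NADH fluorescence loss reporting ADP formed by the decarboxylase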
Abs 340nm = compounds absorbing at 340 nm; compound absorbance at 340 nm, fold over control; fold change at 10 µM; 65,000 tested, under 10 active; AID 708;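 active means at 10 µM dose, initial 340 nm absorbance at least 2 fold that of control wells; inactive means change under 2 fold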;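 further: initial absorbance extrapolated from kinetic A340 decline of NADH oxidation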
Autofluor 339 = intrinsic fluorescence of library compounds, ex339/em460 – biochemical, MLSMR library, data from DPM-DC assay, artefact control, profiling panel; actives 5.5% (n = 65,000); compound autofluorescence, ex339/em460 nm, NADH buffer; hits give high values; 1 = no-compound wells, NADH background; fluorescence fold increase at 10 µM;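 active means at 10 µM, mean starting fluorescence two-fold or more over control wells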;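 further: signal is the first read of a kinetic run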
The depositor's hits bear a star; i = inactive; . = not tested or not shown; + = active, no number. Shown are actives, neighbours in structure and some others; about 6.8% of the full set was active somewhere.

SMILES	PMK inhibit	NADH coupling	Spn MK inh	Spn DPM-DC inh	Abs 340nm	Autofluor 339
COc1ccc2[nH]c(=O)c(CN(Cc3nnnn3Cc3ccc(F)cc3)CC3CCCO3)cc2c1 (configuration not stated)	12.0	12.0%	15.0	i	1.04	2*
O=C(c1c[nH]c2ccc(S(=O)(=O)N3CCC4(CC3)OCCO4)cc2c1=O)N1CCOCC1	18.0	9.0%	0.0	.	1.07	2.1*
N#Cc1sc2nc(-c3ccccc3)cc(-c3ccco3)c2c1N	8.0	6.0%	10.0	i	1.06	1.32
CC(C)c1nc2oc3c(NCC4CCCO4)ncnc3c2c2c1CCC2 (configuration not stated)	12.0	10.0%	4.0	i	1.06	2.4*
O=c1c2cnn(-c3ccc(F)cc3)c2ncn1Cc1ccccn1	2.0	1.0%	2.0	i	1.01	1.12
O=C(Nc1cccc2nsnc12)c1ccc2c(c1)OCCO2	10.0	10.0%	7.0	i	0.99	1.77
COc1cc2c(cc1NC(=O)CSCC(=O)O)oc1ccccc12	1.0	4.0%	11.0	i	1.11	1.12
CCOc1ccc2[nH]c(=O)c(CN(Cc3ccco3)C(=O)c3cccc(F)c3)cc2c1	20.0	15.0%	12.0	i	1.01	2.85*
O=C(CSc1nnc(-c2ccccc2)o1)N1CCN(c2ccccc2)CC1	1.0	3.0%	15.0	i	0.98	1.03
O=C(Cc1ccccc1)Nc1ccc(-c2nnc(-c3ccco3)o2)cc1	12.0	13.0%	5.0	i	1.01	2.65*
O=C(c1ccc(F)cc1)N1CCC(N2CCCCCC2)CC1	90.0	82.0%	78.0*	+	1.08	1.18
Cc1c(O)c(CN2CCCC2)cc2c3c(c(=O)oc12)CCC3	13.0	11.0%	9.0	.	1.1	3.74*
COCCN1C(=O)C(=O)/C(=C(/O)c2cccc(S(=O)(=O)N(C)C)c2)C12C(=O)N(C)c1ccccc12 (configuration not stated)	11.0	4.0%	5.0	i	1.04	1
CC(C)(C)n1nnnc1CN(Cc1ccco1)Cc1cc2cc3c(cc2[nH]c1=O)OCO3	12.0	3.0%	7.0	.	1.03	2.45*
COc1ccccc1CC(=O)Nc1ccc(-c2nnc(-c3ccco3)o2)cc1	1.0	5.0%	9.0	.	1.08	2.27*
COc1ccc(CC(=O)N2CCOCC2)cc1OC	0.0	3.0%	7.0	i	0.99	1.04
COCCn1c(C2CCCCC2)nc2sc3ccccc3c(=O)c2c1=O	11.0	9.0%	16.0	i	1.07	1.09
CCOc1ccc(C2c3c(oc4cc(C)c(C)cc4c3=O)C(=O)N2CCCN(C)C)cc1OC (configuration not stated)	28.0*	14.0%	10.0	i	1.06	1.09
CCc1cc2c(NCC3CCCO3)ncnc2s1 (configuration not stated)	4.0	5.0%	11.0	i	1.01	1.14
CCOc1ccc2[nH]c(=O)c(CN(Cc3ccccc3)C(=O)N3CCCC3)cc2c1	15.0	7.0%	8.0	i	1.01	2.15*
Cc1cccc(N2CCN(C(=O)c3cc4c(C)nc5ccccc5c4o3)CC2)c1C	25.0	12.0%	10.0	i	1.02	1.09
Cc1cc(NO)nc(-c2ccc(Br)cc2)n1	1.0	0.0%	0.0	i	1.03	1.11
O=c1c(O)c(-c2cccs2)oc2ccccc12	0.0	4.0%	8.0	.	1.17	3.72*
CCC(C)(C)n1nnnc1CN(Cc1ccc(Cl)cc1)Cc1ccco1	9.0	3.0%	0.0	i	1	1.05
c1ccc2c(c1)[nH]c1c(N3CCOCC3)ncnc12	2.0	5.0%	3.0	i	1.1	1.68
SMILES	PMK inhibit	NADH coupling	Spn MK inh	Spn DPM-DC inh	Abs 340nm	Autofluor 339
Cc1ccccc1-c1nnc(-c2ccccc2)o1	8.0	10.0%	5.0	i	1.03	1.06
COC(=O)CCCC(=O)N1CCOCCN(C(=O)CCCC(=O)OC)CCOCC1	17.0	9.0%	11.0	i	0.95	1.08
CCOC(=O)CC(=O)CSc1nc2c(cc1C#N)CCCCCC2	3.0	2.0%	0.0	.	1.04	2.37*
O=C(O)Cn1nc(C(F)(F)F)c2c1CCC2	0.0	4.0%	11.0	i	1.02	1.09
CC(NC(=O)OCc1ccccc1)C(=O)NCC1CCCO1 (configuration not stated)	6.0	9.0%	12.0	i	0.99	1.07
CC1(C)Cc2nc3oc4c(NCc5ccccc5)ncnc4c3cc2CO1	5.0	7.0%	8.0	.	1.02	3.76*
COCC(=O)N(Cc1cc2cc(OC)ccc2[nH]c1=O)c1ccccc1OC	0.0	9.0%	8.0	i	1.03	2.65*
CCCCNC(=O)Oc1cccc(N2CCCC2=O)c1	18.0	9.0%	8.0	i	1.02	1.07
CCOC(=O)N1CCN(C(=O)c2cn(C)c(=O)c3c2c2ccccc2n3C)CC1	19.0	12.0%	4.0	i	1.07	3.54*
CCc1nc(-c2ccc(-c3ccc(OC)cc3)nc2OC)no1	9.0	5.0%	0.0	.	1.13	2.13*
CCCCn1c(SCC(=O)Nc2cccc(OC)c2)nc2ccc(N3CCOCC3)cc2c1=O	2.0	3.0%	3.0	i	1.06	3.13*
C=CCn1c(N(C)C)nc2c1c(=O)[nH]c(=O)n2C	9.0	5.0%	3.0	i	1.04	0.96
CC(C)C(NS(=O)(=O)c1ccc2c3c(cccc13)C(=O)N2)C(=O)O (configuration not stated)	0.0	1.0%	2.0	.	1.11	2.19*
Cc1nc2ccccc2n1-c1nc(-c2ccco2)cc(C(F)(F)F)n1	13.0	5.0%	3.0	i	1.1	1.77
CCOC(=O)c1ccccc1NC(=O)c1cccs1	4.0	4.0%	7.0	i	1.04	1.1
CCC(c1nnc(SCC(=O)Nc2nnc(-c3ccccc3)o2)n1Cc1ccccc1)N(C)C (configuration not stated)	12.0	4.0%	0.0	i	1.01	1.05
Cc1ccc(S(=O)(=O)N2CCOCC2)cc1C(=O)NCc1ccco1	12.0	6.0%	3.0	i	0.99	1
CCC(C)NC(=O)CCNS(=O)(=O)c1ccc(Br)cc1 (configuration not stated)	18.0	2.0%	0.0	i	0.98	1.02
CCOC(=O)c1sc(NC(=O)c2ccc(Cl)s2)cc1C	1.0	4.0%	6.0	.	1.06	2.13*
COc1cccc(CN2CCCC(C(=O)N3CCCCC3)C2)c1OC (configuration not stated)	8.0	3.0%	0.0	i	1.03	1.16
CCCCCCOC(=O)C(C#N)c1nc2ccccc2nc1N1CCN(C)CC1 (configuration not stated)	10.0	8.0%	5.0	.	1.04	3.92*

Assay outcomes as filed in PubChem.
